Assay results taken from PubChem BioAssay (NCI).
This is part of a sample that, as a whole, favours compounds with a hit. Of some 83,000 tested, about 20% had one in any assay.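 The endpoint reported here, percent growth, reads 100 for growth as untreated, 0 for no net growth and -100 for all cells dead.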 Values without a mark were called inactive. Activity calls are given as the source filed them. The calls were made as follows: active = growth percent below 10; inactive = the rest.

Key:
Assay in all cases: NCI-60 one-dose screen, 48 h (100 = growth as untreated, 0 = no growth, -100 = all killed)
Conditions in all cases: 10 µM unless noted
NCI-H23 lung = system: NCI-H23 lung
NCI-H226 lung = system: NCI-H226 lung
NCI-H322M lung = system: NCI-H322M lung
HOP-62 NSCLC = system: HOP-62 NSCLC
NCI-H460 lung = system: NCI-H460 lung
HOP-92 NSCLC = system: HOP-92 NSCLC
NCI-H522 lung = system: NCI-H522 lung
A549/ATCC NSCLC = system: A549/ATCC NSCLC
786-0 renal = system: 786-0 renal
COLO 205 colon = system: COLO 205 colon
DU-145 prostate = system: DU-145 prostate
K-562 leukemia = system: K-562 leukemia
MALME-3M melanoma = system: MALME-3M melanoma
MDA-MB-231 breast = system: MDA-MB-231 breast
RXF 393 renal = system: RXF 393 renal
SF-268 CNS = system: SF-268 CNS
SF-295 CNS = system: SF-295 CNS
SF-539 CNS = system: SF-539 CNS
M14 melanoma = system: M14 melanoma

Structure (SMILES) | growth (NCI-H23 lung) [%] | growth (NCI-H226 lung) [%] | growth (NCI-H322M lung) [%] | growth (HOP-62 NSCLC) | growth (NCI-H460 lung) | growth (HOP-92 NSCLC) | growth (NCI-H522 lung) | growth (A549/ATCC NSCLC) [%] | growth (786-0 renal) | growth (COLO 205 colon) | growth (DU-145 prostate) | growth (K-562 leukemia) | growth (MALME-3M melanoma) | growth (MDA-MB-231 breast) | growth (RXF 393 renal) | growth (SF-268 CNS) [%] | growth (SF-295 CNS) | growth (SF-539 CNS) | growth (M14 melanoma)
NC(=O)NCC1CCCCC1 | 90.7 | 102 | 104 | 112% | 105% | 114% | 93.3% | 109 | 101% | 111% | 104% | 102% | 99.3% | 108% | 101% | 99.1 | 93.1% | 91.4% | 104%
N#Cc1cnc2cc(OC[C@@H](O)CO)c(NC(=O)C3CCCC3)cc2c1Nc1ccc(OCc2cccc(F)c2)c(Cl)c1 | 13.6 | 38.5 | 35.7 | -51.9% (active) | 0.536% (active) | -37.2% (active) | -58.5% (active) | 47.9 | 43.6% | 49.6% | -90.8% (active) | 0.239% (active) | -48.8% (active) | -58.5% (active) | -62.6% (active) | 23.1 | 1.06% (active) | -32.5% (active) | -53% (active)
C[C@]12CC[C@@H]3c4ccc(O)cc4CC[C@H]3[C@@H]1C[C@H](O)[C@@H]2O | 91.2 | 85 | 88.7 | 94.2% | 95.2% | 99.2% | 98.3% | 97.9 | 106% | 102% | 94.9% | 118% | 95.8% | 94.4% | 86.9% | 89.8 | 92.5% | 92.1% | 90.9%
COc1cc2c3c(c4c5ccccc5[nH]c4c2c(OC)c1OC)C(=O)N(O)C3=O | 54.9 | 42.6 | 37.4 | 38% | 26.9% | 78.4% | 45.7% | 60.3 | 69.6% | 61.1% | 71.7% | 20.8% | 78.5% | 44.2% | 52.2% | 49.3 | 47.8% | 30.9% | 37.5%
CNC(=O)c1cc(Oc2ccc3nc(NC(=O)Nc4ccc(Cl)cc4)sc3c2)ccn1 | 69 | 67.9 | 66.8 | 6.54% (active) | 64.4% | 63.3% | 78% | 44.1 | 75.3% | 79.4% | 53.2% | 65.6% | 17.7% | 34.4% | 50.8% | 56.2 | 66.3% | 83.5% | 63%
COc1cccc(-c2nn(-c3ccccc3)cc2-c2ccnc(NCCNS(=O)(=O)c3ccc(C(F)(F)F)cc3)c2)c1 | 17.1 | 34.8 | 45.1 | 35.6% | 11.4% | -10.9% (active) | 1.9% (active) | 14.2 | 3.75% (active) | -73.5% (active) | 46.6% | 3.79% (active) | -17.9% (active) | 6.28% (active) | -22.2% (active) | 36 | 3.05% (active) | 2.91% (active) | 13.6%
COc1ccc(C2=NN(c3nc(-c4ccc(OC)cc4)c(C#N)c(=O)n3C)C(=O)CC2)cc1 | 99.8 | 86.1 | 91.9 | 105% | 103% | 77.9% | 94.1% | 104 | 109% | 109% | 115% | 101% | 81.6% | 83.5% | 97.5% | 100 | 93.6% | 93.6% | 95.4%
Cn1c(=O)c2c(ncn2CCC(=O)Nc2ccc(F)cc2)n(C)c1=O | 100 | 109 | 105 | 92.6% | 108% | 95.5% | 90.3% | 89.5 | 95.1% | 108% | 105% | 96% | 114% | 102% | 115% | 103 | 105% | 96.9% | 97.8%
